Laboratory results published in PubChem BioAssay (NCI).
Values joined by “and” are separate entries in the source; they are usually repeats but may differ in a detail not shown here. Equal entries are not always repeated. Compounds without any hit were thinned out: in the full panel of roughly 79,000, 15% have a hit. Unmarked numbers belong to inactive results. Active and inactive are the calls of the source. Cut-off read from the data, not from the text of the source: active = growth inhibition above about 70%; inactive = the rest.

What was measured:
[1] = NCI Yeast Anticancer Drug Screen. Data for the mec2-1 strain (AID 157); conditions: S. cerevisiae mec2-1 strain, active compounds read high
Outline: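 Vehicle-treated cultures served as reference for growth inhibition of compound-exposed mec2-1 yeast.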

[2] = NCI Yeast Anticancer Drug Screen. Data for the sgs1 mgt1 strain (AID 161);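 note: 0% = growth of cultures given vehicle only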; conditions: S. cerevisiae sgs1 mgt1 strain, active compounds read high
Outline: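 Test agents were incubated with a DNA-repair-mutant yeast strain. Growth was then read and compared against vehicle-treated controls.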

[3] = NCI Yeast Anticancer Drug Screen. Data for the cln2 rad14 strain (AID 165);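 note: 0% = growth equal to vehicle treated cultures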; conditions: S. cerevisiae cln2 rad14 strain, active compounds read high
Outline: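 Each compound was tested on cln2 rad14 yeast. Inhibition of growth was calculated against vehicle-exposed controls.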

[4] = NCI Yeast Anticancer Drug Screen. Data for the bub3 strain (AID 167); conditions: S. cerevisiae bub3 mutant strain, active compounds read high
Outline: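 Mutant yeast screening strain plus compound; vehicle-treated cultures serve as the 0% inhibition reference.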

[5] = NCI Yeast Anticancer Drug Screen. Data for the mlh1 rad18 strain (AID 175); conditions: S. cerevisiae mlh1 rad18 strain growth inhibition, active compounds read high
Outline: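 Vehicle-treated cultures served as the reference for growth inhibition in a yeast strain carrying DNA damage repair alterations exposed to each compound.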

[6] = NCI Yeast Anticancer Drug Screen. Data for the rad50 strain (AID 155);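 note: 0% = growth of vehicle-only cultures of the same strain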; conditions: S. cerevisiae rad50 strain growth inhibition, active compounds read high
Outline: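 Vehicle-treated cultures provide the reference for the growth inhibition reported for compound-exposed, repair-deficient yeast.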

[7] = at 5.0 µM (retest, dose inferred, filed as 0.5)
[8] = at 50.0 µM (retest, dose inferred, filed as 5.0)

SMILES | growth inhibition [1, 7] | growth inhibition [1, 8] | growth inhibition ([1]; at 50.0 µM) | growth inhibition [2, 7] | growth inhibition [2, 8] | growth inhibition ([2]; at 50.0 µM) | growth inhibition [3, 7] | growth inhibition [3, 8] | growth inhibition ([3]; at 50.0 µM) | growth inhibition [4, 7] | growth inhibition [4, 8] | growth inhibition ([4]; at 50.0 µM) | growth inhibition [5, 7] | growth inhibition [5, 8] | growth inhibition ([5]; at 50.0 µM) | growth inhibition ([6]; at 50.0 µM) | growth inhibition [6, 7] | growth inhibition [6, 8]
O=C1OC2(CCCCC2)OC(=O)C1=Cc1ccc([N+](=O)[O-])s1 | 6% | 100% (active) | 27.4% | 9% | 99% (active) | 99.8% (active) | 4% | 61% | 10% | 0% | 99% (active) | 22.6% | 14% | 99% (active) | 30.7% | – | – | –
Nc1ccc(S(=O)(=O)O)c2ccccc12 | – | – | -18.1% and 3.25% and 3.85% | – | – | -10.4% and -28.8% and 7.35% | – | – | 6.25% and -52.1% and -17.6% | – | – | -1.95% and -17.8% and 7.6% | – | – | -12.8% and -40% and 8.1% | -17.7% and -12.8% and 15.7% | – | –
OC(c1ccccc1)C(O)c1ccccc1 (centres undefined) | – | – | -4.45% and -6.3% and 14.8% | – | – | 4.4% and 1.85% and 11.1% | – | – | -9.15% and -19.2% and 9.15% | – | – | 9.4% and 11.6% and 15.7% | – | – | 20.1% and 11.9% and 2.4% | 5.85% and 22.8% and 24.1% | – | –
CCN(CC)CCC(=O)c1ccc(Oc2ccc(C)cc2)cc1 | 6% | 36% | 40.2% | 24% | 75% (active) | 58% | 15% | 93% (active) | 24.9% | 18% | 89% (active) | 67% | 22% | 81% (active) | 53.1% | – | – | –
CN(C)C(=S)/N=c1\sn(C)/c(=N\C(=S)N(C)C)n1C | -11% | -11% | -5.9% | 5% | 7% | -5.6% | -27% | -36% | -75.8% | -13% | -17% | 0.6% | -7% | -8% | 19.8% | – | – | –
COC1CC(C)(NC(C)=O)C2OC(c3ccccc3)OCC2O1 (centres undefined) | -11% | -15% | 81.2% (active) | -7% | -24% | 71.9% (active) | -40% | 10% | 75.5% (active) | -21% | -8% | 82.7% (active) | -1% | -3% | 70.4% (active) | – | – | –
S=c1c2cn[nH]c2nc2scc(-c3ccc(Cl)cc3)n12 | – | – | – | -27% | 98% (active) | 65.9% | 24% | 98% (active) | 33.9% | -4% | 97% (active) | 49% | 11% | 97% (active) | 30.6% | 45.4% | 1% | 98% (active)
Cc1ccc2ccc(C(Nc3ccccc3)c3ccncc3)c(O)c2n1 (centres undefined) | – | – | – | 4% | 87% (active) | 43.5% | -6% | 81% (active) | 49.3% | -7% | 92% (active) | 81.1% (active) | -5% | 92% (active) | 89% (active) | 90.8% (active) | -6% | 92% (active)
Cc1nnc2nc3c(nn12)c1ccccc1n3C | -49% | -33% | 31.8% | – | – | – | -60% | -44% | 75.8% (active) | -64% | -57% | -0.35% | -146% | -77% | 5.45% | 46.3% | -155% | -54%
O=C1C(Cl)=C(Nc2cc(Cl)ccc2Cl)C(=O)c2ccccc21 | 63% | 98% (active) | 97.9% (active) | 68% | 100% (active) | 98.7% (active) | 20% | 95% (active) | 78.8% (active) | 96% (active) | 99% (active) | 99.5% (active) | 64% | 98% (active) | 99.5% (active) | – | – | –
Cc1c(O)c(Br)c(C)c(O)c1Br (tested in a mixture with another compound) | – | – | – | -2% | 90% (active) | 80.6% (active) | -2% | 47% | 1.05% | 1% | 77% (active) | 61.6% | 8% | 86% (active) | 62.1% | 75.8% (active) | 0% | 85% (active)
Cc1cc2c(c([N+](=O)[O-])c1C)C(=O)C(Br)=C(N)C2=O | 79% (active) | 99% (active) | 97.8% (active) | 96% (active) | 17% | 98.8% (active) | 45% | 98% (active) | 98.3% (active) | 87% (active) | 96% (active) | 94% (active) | 93% (active) | 99% (active) | 98% (active) | – | – | –
CCOC(=O)c1[nH]c2c([N+](=O)[O-])cccc2c1[N+](=O)[O-] | -16% | 16% | 98% (active) | -3% | 9% | 94.8% (active) | 4% | 25% | 98.6% (active) | 0% | 7% | 98.8% (active) | -2% | 37% | 99% (active) | – | – | –
Nc1ccc(-c2nc3ccccc3s2)cc1I | – | – | – | 44% | 88% (active) | 87.3% (active) | 50% | 68% | 86.2% (active) | 53% | 95% (active) | 84.2% (active) | 27% | 77% (active) | 84% (active) | 84.3% (active) | 34% | 71% (active)
CCCCCCCCCCCCNCc1ccc2c(c1)OCO2 | 99% (active) | 97% (active) | 99.1% (active) | 99% (active) | 96% (active) | 57.8% | 99% (active) | 96% (active) | 95.9% (active) | 99% (active) | 95% (active) | 98.7% (active) | 99% (active) | 95% (active) | 99% (active) | – | – | –
CCC1(CC)COC(C)(C(=O)O)OC1 | – | – | – | -68% | -69% | -2.95% | -51% | -77% | -41.4% | -65% | -71% | 6.2% | -127% | -168% | -6.2% | 56.9% | -155% | -176%
CC(C)(c1ccc(OC#N)cc1)c1ccc(OC#N)cc1 | -23% | 87% (active) | 53.4% | – | – | – | – | – | – | 1% | 95% (active) | 25% | -14% | 59% | 47% | 66% | 21% | 78% (active)
OCC(O)C(O)C(O)C(O)CNCC(O)C(O)C(O)C(O)CO (centres undefined) | – | – | 15% and 17.2% and 10.3% | – | – | 12.8% and 14.3% and -2.5% | – | – | -6.2% and -7.7% and -3.1% | – | – | 13% and 14.2% and 3.75% | – | – | 17.4% and 21% and 20.8% | 5.3% and 10.1% and 19.6% | – | –
O=C1OC(=O)C2C1C1(c3ccccc3)OC2(c2ccccc2)c2c(Br)c(Br)c(Br)c(Br)c21 (centres undefined) | – | – | – | 15% | 99% (active) | 99.2% (active) | 18% | 99% (active) | 98.6% (active) | 2% | 99% (active) | 98.7% (active) | 38% | 99% (active) | 98.2% (active) | 98.8% (active) | 23% | 99% (active)
C=C1C(O)C2(O)OCC34C(CC5C(C)=CC(=O)C(O)C5(C)C23)OC(=O)C(OC(=O)C/C=C/CCCCCCCC)C14 (centres undefined) | – | – | – | 75% (active) | 99% (active) | 92.8% (active) | 87% (active) | 99% (active) | 92% (active) | 84% (active) | 99% (active) | 91.5% (active) | 93% (active) | 99% (active) | 90.7% (active) | 92.2% (active) | 85% (active) | 98% (active)
N#CC#Cc1cccc(C#CC#N)c1 | – | – | – | – | – | – | 99% (active) | 98% (active) | 98.8% (active) | 98% (active) | 98% (active) | 98.9% (active) | 99% (active) | 98% (active) | 99.2% (active) | 98% (active) | 98% (active) | 98% (active)
CSc1ccccc1C(=O)O | – | – | -1.9% and -7.55% and 25.9% | – | – | -10.4% and -1.2% and 31.2% | – | – | -32.9% and -15.8% and 17.3% | – | – | -30.5% and -6.5% and -34% | – | – | -7.45% and -1.95% and -8.9% | -0.25% and -1.5% and -11% | – | –
CN(C)CC1CC/C(=C\c2ccc(Cl)c(Cl)c2)C1=O (centres undefined) | 44% | 99% (active) | 93.6% (active) | 25% | 98% (active) | 92.4% (active) | 37% | 99% (active) | 91.3% (active) | 74% (active) | 99% (active) | 91.5% (active) | 84% (active) | 99% (active) | 90.2% (active) | – | – | –
CCCCCCCN(CCCCCCC)CC(O)Cc1cc2c(c3ccccc13)CCCC2 (centres undefined) | – | – | – | 36% | 98% (active) | 99.5% (active) | 4% | 97% (active) | 98.7% (active) | 3% | 96% (active) | 94.7% (active) | 24% | 97% (active) | 98% (active) | 98.8% (active) | 6% | 97% (active)
CCC(C)NCCNc1cc(OC)cc2cccnc12 (centres undefined) | – | – | – | 7% | 10% | 21% | 16% | -5% | -26.6% | -1% | -1% | 35% | 10% | 33% | 51.1% | 42.9% | 10% | 13%
Cc1cc(N(CCOS(C)(=O)=O)CCOS(C)(=O)=O)ccc1C=Nc1cccc(Cl)c1 | 44% | 56% | 51.5% | 4% | 61% | 70.8% (active) | -3% | 57% | 13.1% | 0% | 15% | 29.7% | 24% | 92% (active) | 96.2% (active) | – | – | –
O=[N+]([O-])c1cccc2c1[nH]c1c(-c3ccccc3)nccc12 | 4% | 83% (active) | 47.8% | – | – | – | 0% | 67% | 80.3% (active) | 1% | 67% | 40% | 0% | 89% (active) | 89.8% (active) | 87.8% (active) | 2% | 83% (active)
CC(=O)OC1COC(SC(=N)N)C(OC(C)=O)C1OC(C)=O (centres undefined) | – | – | 15.8% and 17.9% and -1.25% | – | – | 27.9% and 22.1% and 24.4% | – | – | 19.6% and -30.5% and -41.8% | – | – | 1.65% and 6.55% and -1.75% | – | – | 22.6% and 29.1% and 4.55% | 41.4% and 24.4% and 20% | – | –
